Dicer inh: inhibitors of Dicer pre-microRNA processing, primary screen, biochemical, cat-ELCCA, chemiluminescence. cat-ELCCA pre-miR-21 Dicer processing; stronger effect = higher value. z-score at 25 µM. actives 6% (n = 47,000). AID 1347074, 2019; in the data active means z-score above about 3, passing the limit was not always enough;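 further: higher signal means more uncleaved substrate so more Dicer inhibition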
A number is an active result; - = inactive. Shown is part of a subset that was picked to be rich in hits.

SMILES	Dicer inh
COc1ccccc1C1Nc2nonc2NC2=C1C(=O)CC(C)(C)C2 (stereo not given)	-
Cc1cc(Cl)ccc1Oc1ncccc1N	-
O=C(OC(CN1CCCCC1)CN1CCCCC1)c1ccccc1	-
Cc1cc(C)c(S(=O)(=O)NCc2ccc3c(c2)OCO3)cc1Br	-
CCCCS(=O)c1sc(C(=O)OCC)c2c1C(=O)CCC2 (stereo not given)	-
COc1ccc(-c2cc3c(=O)oc4ccccc4c3[nH]2)cc1	4
O/N=C/c1ccc(C#Cc2ccccc2)cc1	-
Cc1ccc(Cn2c(NCc3ccco3)nc3c2c(=O)n(C)c(=O)n3C)cc1	-
CC1CC(=O)c2cnn(-c3nc4ccccc4s3)c2C1 (stereo not given)	3
O=C(Nc1ccc(Br)cc1)C1CC(=O)N(c2ccccc2)C1 (stereo not given)	-
COc1ccc(NS(=O)(=O)c2cccc(S(=O)(=O)c3ccc(Cl)cc3)c2)cc1	3.4
Cc1ccc(Cc2cc(-c3ccc(C)cc3)n[nH]c2=O)cc1	-
c1nc(N2CCCC2)c2c3c(sc2n1)CCCC3	-
Cc1cc(C(=O)OCCN=C2NS(=O)(=O)c3ccccc32)c2ccccc2n1	-
Cn1c(SCC(=O)Nc2ccccc2)nnc1SCC(=O)Nc1ccccc1	-
COc1cccc(C(Nc2cc(C)ccn2)c2ccc3cccnc3c2O)c1 (stereo not given)	-
O=C(NCCCn1ccnc1)c1cc2n(n1)C(C(F)(F)F)CC(c1ccc(Cl)cc1)N2 (stereo not given)	-
O=C(Oc1nnc(SCCS(=O)(=O)c2ccc(F)cc2)n1C1CC1)c1cccs1	-
N#Cc1nc(COc2ccccc2Cl)oc1N1CCOCC1	-
Cc1ccc(N2C(=O)C3ON(c4ccccc4)C(c4cccnc4)C3C2=O)cc1 (stereo not given)	-
O=C1CC(c2cccc(Br)c2)c2c(n[nH]c2-c2ccccc2)N1 (stereo not given)	-
Cc1ccc2oc(-c3ccc(C(C)C)cc3)c(O)c(=O)c2c1	-
CCOC(=O)C1=C(C)NC2=C(C(=O)CC(c3ccc(OC)cc3)C2)C1c1ccc(OC)cc1 (stereo not given)	-
CC(C)(C)OC(=O)NCCN=Cc1ccc(Cl)cc1	-
O=C(Nc1ccccc1)NC1CCS(=O)(=O)C1 (stereo not given)	-
SMILES	Dicer inh
CC1(C)S[C@H](CNC(=O)Cc2ccccc2)N[C@H]1C(=O)O	4
O=c1cc(NCCC2=CCCCC2)c2ccccc2o1	3.54
Nc1cccc(CCc2nc3cc4ccccc4cc3[nH]2)c1	6.9
CSc1nnc2c(n1)OC(c1cccs1)N(C(C)=O)c1ccccc1-2 (stereo not given)	-
CC(C)(C)c1cc(C(=O)O)nn1-c1ccccc1	-
CCOc1ccc2c(c1)C(C)CC(C)(C)N2C(=O)NC1CCCCC1 (stereo not given)	-
CC1(C)CC(=O)c2cnc3[nH]n(-c4ccccc4)c(=O)c3c2C1	-
O=C1CSc2nc(-c3ccccc3)c(-c3ccccc3)n21	-
COc1cccc(CNc2ncc(-c3ccc(Br)cc3)n2C)c1	-
CCN(CC)c1ccc(C(Nc2ccccn2)c2ccc3cccnc3c2O)cc1 (stereo not given)	-
CC(C)CNc1nc2c(c(=O)[nH]c(=O)n2C)n1C(C)C	-
CCCCCNc1nc2c(c(=O)n(Cc3cccc(Br)c3)c(=O)n2C)n1C	-
COC(=O)Cc1c(-c2ccccc2)c2cc(Br)ccc2[nH]c1=O	3.9
Cc1c(S(=O)(=O)c2ccc(Cl)cc2)cnc2cc(C(C)(C)C)nn12	-
Cc1cc(C)cc(Oc2coc3cc(O)ccc3c2=O)c1	4.34
O=C(OCCN(C1=NS(=O)(=O)c2ccccc21)c1ccc(Cl)cc1)c1cccs1	-
CS(=O)c1scc2c1C(=O)CC(C)(C)C2 (stereo not given)	-
O=S(=O)(CCSc1nccc(-c2cccs2)n1)c1ccc(F)cc1	-
O=S(=O)(/N=C(\NNC(=S)Nc1cc(Cl)ccc1Cl)N1CCCC1)c1ccccc1	-
COCc1cc(=O)[nH]c(-c2cccc(C)c2)n1	-
O=c1oc(-c2ccccc2Br)nc2ccccc12	4.6
CSC(=NC#N)S/C=C/C(=O)c1cccc(Br)c1	-
Cc1cccc(NC(c2ccccc2C)c2ccc3ccc(C)nc3c2O)n1 (stereo not given)	5.3
CCCCc1ccc(Nc2ncc(C(=O)OCC)c(C(F)(F)F)n2)c(C)c1	-
CN(n1cnc2ccsc2c1=O)S(C)(=O)=O	-
SMILES	Dicer inh
CCc1nnc(NC(=O)c2ccccc2O)s1	4.2
O=[N+]([O-])c1ccc(N2CCCCCCC2)cc1	-
COc1ccc(N2C(=O)CSC2c2ccc(Cl)cc2)cc1 (stereo not given)	-
O=C(O/N=C1\CCCc2[nH]c3ccccc3c21)c1c(Cl)cccc1Cl	-
CC(=O)n1nc(-c2cccnc2)nc1N	5.5
COCCCN=C1NC(=O)C(CC(=O)Nc2cc(Cl)ccc2Cl)S1 (stereo not given)	-
COC(=O)c1c(NC2=NS(=O)(=O)c3ccccc32)sc2c1CCCC2	-
N#Cc1c2n(c3c(=O)n(CC(=O)c4ccc(Cl)cc4)cnc13)CCCCC2	-
COc1ccc(-c2nnc(Nc3cccc(O)c3)c3ccccc23)cc1	3.91
CCc1ccc(C2C(C(=O)OCC3CCCO3)=C(C)NC3=C2C(=O)CC(C)(C)C3)cc1 (stereo not given)	7.04
Nc1cc(Cl)ccc1Oc1ccccc1	-
COC(=O)c1c(NC(=O)COc2cccc(Cl)c2)sc2c1C(C(=O)OC)CC2 (stereo not given)	-
CN(/N=C/c1ccccc1Cl)c1ncc(C(F)(F)F)cc1Cl	-
Cn1c(-c2ccccc2)cnc1NCc1ccccc1O	-
Oc1c(C(Nc2ccccc2Cl)c2cccnc2)ccc2cccnc12 (stereo not given)	6.2
c1ccc(CN2CCN(Cc3c[nH]c4ccccc34)CC2)cc1	6.88
CCOc1ccc(-c2nc(C#N)c(N3CC(C)OC(C)C3)o2)cc1 (stereo not given)	-
O=C(Nc1nc(-c2ccc(F)c(F)c2)cs1)c1ccccc1	-
O=C1CC(c2ccccc2)CC2=C1C(c1cccc(O)c1)Nc1ccccc1N2 (stereo not given)	-
C=CCn1c2ccccc2c2nnc(SCCC)nc21	-
CCOC(=O)CN1C(=O)C(O)(CC(=O)c2cc(C)ccc2C)c2ccccc21 (stereo not given)	-
COc1ccc(-c2nnc(Nc3ccc4c(c3)ncn4C)c3ccccc23)cc1	-
